Data as given in the supplement of paper PMC11732987, “Enantioselective OTUD7B fragment discovery through chemoproteomics screening and high-throughput optimisation” (Communications Chemistry, 2025).

Key:
Experiment in all cases: log2 ratio of Biotin-Ahx-Ub-VS probe labelling (fragment/DMSO); higher = less target engagement (more negative = stronger competition), active = hit call of the paper (q ≤ 0.05, log2 ratio ≤ -1)
Settings in all cases: compound concentration: 200 uM; treatment time: 3 h
[1] = molecular target: USP34 (UniProt Q70CQ2)
How it was run: (§1)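 Labelled DUBs were enriched with NeutrAvidin, digested with LysC and trypsin, and run by diaPASEF LC-MS/MS. The labelling used Biotin-Ahx-Ub-VS at 0.5 µM final for 1 h on HEK293T lysate (495 µg per sample) previously treated in triplicate with fragment at 200 µM or vehicle for 3 h. Values are average log2 fragment/vehicle ratios by unpaired t-test on global-median-normalised Spectronaut quantities of proteins with ≥2 unique peptides.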

[2] = molecular target: T1, USP36 (UniProt Q9P275)
T1 sequence (whole entry): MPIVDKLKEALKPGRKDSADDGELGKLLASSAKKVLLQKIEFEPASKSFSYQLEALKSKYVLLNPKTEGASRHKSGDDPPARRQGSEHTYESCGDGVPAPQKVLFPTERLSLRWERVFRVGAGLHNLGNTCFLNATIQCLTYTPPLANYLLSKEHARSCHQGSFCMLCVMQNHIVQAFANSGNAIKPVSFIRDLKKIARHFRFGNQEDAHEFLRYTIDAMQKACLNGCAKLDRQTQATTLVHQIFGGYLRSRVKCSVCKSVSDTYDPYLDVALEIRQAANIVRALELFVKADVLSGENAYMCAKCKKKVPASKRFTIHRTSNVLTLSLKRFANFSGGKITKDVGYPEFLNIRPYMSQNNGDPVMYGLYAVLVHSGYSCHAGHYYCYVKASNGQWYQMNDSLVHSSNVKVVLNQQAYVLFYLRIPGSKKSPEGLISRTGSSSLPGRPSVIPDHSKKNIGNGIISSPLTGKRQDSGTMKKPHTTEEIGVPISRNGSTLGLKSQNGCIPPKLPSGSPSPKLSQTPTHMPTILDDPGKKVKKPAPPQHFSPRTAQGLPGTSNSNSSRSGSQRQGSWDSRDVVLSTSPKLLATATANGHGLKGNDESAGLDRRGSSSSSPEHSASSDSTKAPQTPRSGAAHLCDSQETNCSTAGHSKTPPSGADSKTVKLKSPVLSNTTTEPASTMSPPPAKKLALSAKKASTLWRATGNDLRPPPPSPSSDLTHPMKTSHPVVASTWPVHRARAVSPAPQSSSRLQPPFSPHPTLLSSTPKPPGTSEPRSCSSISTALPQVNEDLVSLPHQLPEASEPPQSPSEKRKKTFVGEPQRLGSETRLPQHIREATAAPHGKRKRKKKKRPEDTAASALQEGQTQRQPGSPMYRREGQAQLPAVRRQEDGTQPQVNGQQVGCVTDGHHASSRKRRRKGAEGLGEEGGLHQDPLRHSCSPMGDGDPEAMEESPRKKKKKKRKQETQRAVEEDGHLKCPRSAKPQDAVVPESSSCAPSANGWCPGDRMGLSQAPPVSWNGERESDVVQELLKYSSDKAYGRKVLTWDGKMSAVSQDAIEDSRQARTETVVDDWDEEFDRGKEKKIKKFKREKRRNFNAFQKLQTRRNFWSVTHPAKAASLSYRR
How it was run: as §1

[3] = molecular target: T2, USP38 (UniProt Q8NB14)
T2 sequence (whole entry): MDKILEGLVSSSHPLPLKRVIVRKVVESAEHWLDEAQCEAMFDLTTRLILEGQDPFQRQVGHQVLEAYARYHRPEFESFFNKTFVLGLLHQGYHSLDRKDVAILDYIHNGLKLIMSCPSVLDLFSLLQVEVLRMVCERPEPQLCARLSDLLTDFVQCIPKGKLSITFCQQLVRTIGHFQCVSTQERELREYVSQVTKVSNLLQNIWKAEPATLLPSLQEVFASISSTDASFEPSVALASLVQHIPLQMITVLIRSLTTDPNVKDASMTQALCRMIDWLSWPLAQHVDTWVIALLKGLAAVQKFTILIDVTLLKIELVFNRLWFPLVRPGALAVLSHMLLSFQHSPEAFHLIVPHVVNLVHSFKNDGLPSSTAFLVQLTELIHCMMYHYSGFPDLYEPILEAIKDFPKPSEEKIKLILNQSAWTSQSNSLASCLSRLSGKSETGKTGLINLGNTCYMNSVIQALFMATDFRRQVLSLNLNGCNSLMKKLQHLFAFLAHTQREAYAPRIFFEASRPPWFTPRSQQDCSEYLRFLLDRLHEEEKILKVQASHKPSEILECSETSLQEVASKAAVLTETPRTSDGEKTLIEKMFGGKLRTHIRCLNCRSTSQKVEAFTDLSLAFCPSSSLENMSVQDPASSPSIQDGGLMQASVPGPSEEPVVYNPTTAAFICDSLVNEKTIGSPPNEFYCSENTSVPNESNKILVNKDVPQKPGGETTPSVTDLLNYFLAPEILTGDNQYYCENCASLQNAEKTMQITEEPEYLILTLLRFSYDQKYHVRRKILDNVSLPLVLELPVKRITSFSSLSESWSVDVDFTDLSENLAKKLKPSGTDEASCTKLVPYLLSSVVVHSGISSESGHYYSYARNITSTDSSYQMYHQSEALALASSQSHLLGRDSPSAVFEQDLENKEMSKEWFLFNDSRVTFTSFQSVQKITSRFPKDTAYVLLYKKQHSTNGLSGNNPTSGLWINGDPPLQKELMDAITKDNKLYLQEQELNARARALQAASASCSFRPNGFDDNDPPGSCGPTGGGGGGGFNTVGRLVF
How it was run: as §1

[4] = molecular target: T3, USP39 (UniProt Q53GS9)
T3 sequence (whole entry): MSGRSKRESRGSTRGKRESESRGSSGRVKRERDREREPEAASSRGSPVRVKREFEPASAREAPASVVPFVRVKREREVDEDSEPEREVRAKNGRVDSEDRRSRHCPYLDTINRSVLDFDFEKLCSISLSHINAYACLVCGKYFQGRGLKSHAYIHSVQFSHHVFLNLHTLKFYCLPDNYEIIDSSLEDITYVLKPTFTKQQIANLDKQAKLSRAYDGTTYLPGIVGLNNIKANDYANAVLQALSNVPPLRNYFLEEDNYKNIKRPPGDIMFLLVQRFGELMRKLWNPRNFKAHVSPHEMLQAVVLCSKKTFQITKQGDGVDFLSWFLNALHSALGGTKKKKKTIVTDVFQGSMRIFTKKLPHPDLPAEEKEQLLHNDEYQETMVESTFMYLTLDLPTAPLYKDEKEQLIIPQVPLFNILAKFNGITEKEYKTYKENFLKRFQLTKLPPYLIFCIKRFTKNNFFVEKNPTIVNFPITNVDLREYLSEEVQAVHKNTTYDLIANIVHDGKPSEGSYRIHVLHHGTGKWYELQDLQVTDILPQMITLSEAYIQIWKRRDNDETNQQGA
How it was run: as §1

[5] = molecular target: T4, USP4 (UniProt Q13107)
T4 sequence (whole entry): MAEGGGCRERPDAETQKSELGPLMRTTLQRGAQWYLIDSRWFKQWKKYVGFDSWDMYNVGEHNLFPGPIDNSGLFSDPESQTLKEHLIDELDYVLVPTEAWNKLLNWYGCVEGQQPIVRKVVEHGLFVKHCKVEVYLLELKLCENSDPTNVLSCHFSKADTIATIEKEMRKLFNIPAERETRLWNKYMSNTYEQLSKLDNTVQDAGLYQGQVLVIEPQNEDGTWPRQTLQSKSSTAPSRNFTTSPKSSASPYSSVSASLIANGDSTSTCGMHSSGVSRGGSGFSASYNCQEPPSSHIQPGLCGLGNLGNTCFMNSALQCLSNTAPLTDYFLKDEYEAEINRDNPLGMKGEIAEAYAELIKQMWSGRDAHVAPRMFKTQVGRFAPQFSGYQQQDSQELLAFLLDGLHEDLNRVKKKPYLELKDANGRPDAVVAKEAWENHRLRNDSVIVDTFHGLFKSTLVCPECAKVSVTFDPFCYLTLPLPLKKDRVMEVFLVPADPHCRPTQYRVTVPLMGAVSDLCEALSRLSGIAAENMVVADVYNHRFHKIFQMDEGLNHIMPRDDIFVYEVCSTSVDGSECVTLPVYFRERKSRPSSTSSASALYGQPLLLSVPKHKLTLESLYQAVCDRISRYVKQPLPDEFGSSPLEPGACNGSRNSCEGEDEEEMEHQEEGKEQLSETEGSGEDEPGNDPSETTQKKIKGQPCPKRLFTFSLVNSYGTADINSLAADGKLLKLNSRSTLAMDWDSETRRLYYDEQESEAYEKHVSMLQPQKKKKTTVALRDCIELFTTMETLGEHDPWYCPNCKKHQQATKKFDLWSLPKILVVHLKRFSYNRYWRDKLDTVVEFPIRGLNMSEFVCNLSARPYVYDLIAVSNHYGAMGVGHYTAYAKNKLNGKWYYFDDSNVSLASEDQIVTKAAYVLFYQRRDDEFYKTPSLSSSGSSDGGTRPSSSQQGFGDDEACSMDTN
How it was run: as §1

Measured: log2 ratio of Biotin-Ahx-Ub-VS probe labelling

Chain of USP34 (Q70CQ2 whole entry, the tested form may be a part): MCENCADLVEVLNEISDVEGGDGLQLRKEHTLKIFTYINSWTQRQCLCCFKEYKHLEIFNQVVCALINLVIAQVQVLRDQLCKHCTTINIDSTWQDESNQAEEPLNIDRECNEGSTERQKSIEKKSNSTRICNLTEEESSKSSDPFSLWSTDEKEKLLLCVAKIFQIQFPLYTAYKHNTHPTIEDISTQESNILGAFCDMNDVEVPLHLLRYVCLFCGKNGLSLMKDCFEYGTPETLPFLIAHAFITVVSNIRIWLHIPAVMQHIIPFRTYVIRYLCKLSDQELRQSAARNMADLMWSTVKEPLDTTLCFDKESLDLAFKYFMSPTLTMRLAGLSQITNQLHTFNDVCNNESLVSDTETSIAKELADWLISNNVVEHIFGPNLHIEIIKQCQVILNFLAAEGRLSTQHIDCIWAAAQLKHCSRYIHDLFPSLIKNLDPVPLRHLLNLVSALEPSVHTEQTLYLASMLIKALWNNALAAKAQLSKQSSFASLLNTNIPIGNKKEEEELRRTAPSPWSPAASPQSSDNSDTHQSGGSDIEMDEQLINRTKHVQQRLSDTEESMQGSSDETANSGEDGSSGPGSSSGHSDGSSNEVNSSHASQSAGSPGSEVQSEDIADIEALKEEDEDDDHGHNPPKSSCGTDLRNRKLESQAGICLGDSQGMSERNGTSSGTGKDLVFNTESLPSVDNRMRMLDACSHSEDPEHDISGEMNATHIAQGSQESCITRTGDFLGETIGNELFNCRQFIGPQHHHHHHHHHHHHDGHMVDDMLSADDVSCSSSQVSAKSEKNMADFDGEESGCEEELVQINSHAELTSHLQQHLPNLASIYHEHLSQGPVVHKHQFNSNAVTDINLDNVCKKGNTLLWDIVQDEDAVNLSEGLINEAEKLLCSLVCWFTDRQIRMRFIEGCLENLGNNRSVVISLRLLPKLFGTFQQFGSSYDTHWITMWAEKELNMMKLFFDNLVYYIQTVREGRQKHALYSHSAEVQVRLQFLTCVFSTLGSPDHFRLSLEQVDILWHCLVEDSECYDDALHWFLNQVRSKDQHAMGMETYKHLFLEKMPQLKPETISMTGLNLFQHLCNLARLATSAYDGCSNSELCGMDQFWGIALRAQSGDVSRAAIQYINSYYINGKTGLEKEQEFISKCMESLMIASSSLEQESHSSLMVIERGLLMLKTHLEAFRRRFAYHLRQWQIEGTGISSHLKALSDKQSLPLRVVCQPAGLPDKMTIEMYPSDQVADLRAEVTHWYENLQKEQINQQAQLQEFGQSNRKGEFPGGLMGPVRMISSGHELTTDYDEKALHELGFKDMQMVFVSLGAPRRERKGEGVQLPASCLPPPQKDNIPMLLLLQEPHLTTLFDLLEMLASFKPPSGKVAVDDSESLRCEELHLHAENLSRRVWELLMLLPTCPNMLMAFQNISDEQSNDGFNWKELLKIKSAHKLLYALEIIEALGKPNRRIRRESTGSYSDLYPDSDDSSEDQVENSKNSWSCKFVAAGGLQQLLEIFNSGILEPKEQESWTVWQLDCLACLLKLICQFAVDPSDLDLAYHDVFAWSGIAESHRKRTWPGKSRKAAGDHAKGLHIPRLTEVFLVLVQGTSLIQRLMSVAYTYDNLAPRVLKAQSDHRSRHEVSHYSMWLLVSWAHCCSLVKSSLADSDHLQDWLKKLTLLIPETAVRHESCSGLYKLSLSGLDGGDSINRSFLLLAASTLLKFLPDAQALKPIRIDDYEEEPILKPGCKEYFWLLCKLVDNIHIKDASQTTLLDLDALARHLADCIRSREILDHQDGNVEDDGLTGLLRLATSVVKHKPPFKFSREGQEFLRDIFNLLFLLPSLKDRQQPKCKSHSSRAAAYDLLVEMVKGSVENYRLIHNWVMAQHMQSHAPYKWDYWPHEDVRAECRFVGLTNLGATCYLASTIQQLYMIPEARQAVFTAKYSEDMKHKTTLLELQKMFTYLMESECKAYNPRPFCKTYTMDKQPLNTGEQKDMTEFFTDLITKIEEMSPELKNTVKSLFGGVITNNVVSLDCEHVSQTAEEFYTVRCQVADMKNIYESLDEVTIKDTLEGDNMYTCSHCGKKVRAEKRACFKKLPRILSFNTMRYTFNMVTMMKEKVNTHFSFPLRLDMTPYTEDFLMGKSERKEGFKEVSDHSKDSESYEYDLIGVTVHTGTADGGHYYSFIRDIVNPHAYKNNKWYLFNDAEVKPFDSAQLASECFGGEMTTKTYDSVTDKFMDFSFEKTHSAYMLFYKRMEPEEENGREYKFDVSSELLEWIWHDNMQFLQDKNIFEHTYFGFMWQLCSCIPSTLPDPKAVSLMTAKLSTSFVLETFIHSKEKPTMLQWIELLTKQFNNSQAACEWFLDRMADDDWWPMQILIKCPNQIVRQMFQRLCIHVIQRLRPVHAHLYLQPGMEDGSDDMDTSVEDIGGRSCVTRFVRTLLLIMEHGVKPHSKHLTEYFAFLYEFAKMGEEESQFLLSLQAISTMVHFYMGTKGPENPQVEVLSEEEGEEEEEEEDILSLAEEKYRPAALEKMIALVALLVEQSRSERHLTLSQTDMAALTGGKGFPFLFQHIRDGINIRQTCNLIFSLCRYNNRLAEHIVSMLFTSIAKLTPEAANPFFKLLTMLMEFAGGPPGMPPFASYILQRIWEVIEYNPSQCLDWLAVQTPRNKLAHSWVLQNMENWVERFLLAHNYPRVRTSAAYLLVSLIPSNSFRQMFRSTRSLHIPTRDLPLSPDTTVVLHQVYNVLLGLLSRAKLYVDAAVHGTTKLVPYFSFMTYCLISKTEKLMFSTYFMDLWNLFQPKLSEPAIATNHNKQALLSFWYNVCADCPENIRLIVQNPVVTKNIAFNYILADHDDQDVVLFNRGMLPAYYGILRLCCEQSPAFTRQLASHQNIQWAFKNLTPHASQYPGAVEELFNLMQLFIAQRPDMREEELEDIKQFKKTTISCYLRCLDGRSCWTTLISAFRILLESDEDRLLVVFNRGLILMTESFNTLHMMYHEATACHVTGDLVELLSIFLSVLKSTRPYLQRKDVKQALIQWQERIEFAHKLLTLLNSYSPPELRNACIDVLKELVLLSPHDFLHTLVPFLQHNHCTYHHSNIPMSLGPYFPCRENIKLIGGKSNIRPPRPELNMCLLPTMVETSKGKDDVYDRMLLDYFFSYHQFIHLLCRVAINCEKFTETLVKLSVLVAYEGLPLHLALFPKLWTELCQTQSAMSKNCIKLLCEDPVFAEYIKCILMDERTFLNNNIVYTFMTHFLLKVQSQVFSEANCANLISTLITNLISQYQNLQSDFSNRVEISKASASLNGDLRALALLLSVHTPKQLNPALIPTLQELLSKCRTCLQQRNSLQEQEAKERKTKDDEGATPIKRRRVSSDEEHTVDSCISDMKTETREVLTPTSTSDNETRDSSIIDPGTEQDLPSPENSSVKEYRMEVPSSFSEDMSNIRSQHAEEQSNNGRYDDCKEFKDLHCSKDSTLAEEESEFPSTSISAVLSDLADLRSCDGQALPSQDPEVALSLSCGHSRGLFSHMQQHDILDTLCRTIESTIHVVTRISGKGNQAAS

O=C(CCl)N1CCOC2(CCC2)C1
inactive: [1] 0.118 | [2] 0.102 | [3] 0.253 | [4] 0.11 | [5] -0.266
